Data published in PMC5540273 (PLoS ONE, 2017).
“And” between values parts separate entries of the source, which are not always exact repeats. Equal values may be shown once.

system: MELK; settings: concentration: 1 μM, replicates: in singlicate; n = 1
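Note: KINOMEscan kinase panel screen.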

| SMILES | %Inh [%] |
| --- | --- |
| COc1ccc(Nc2nccc(N3CCC(NC(=O)Nc4cccc(C(C)=O)c4)C3)n2)cc1 (stereo not shown) [GSK1379731] | 0 |
| Fc1ccc(-c2nn3c(OCC(F)(F)F)cccc3c2-c2ccncc2)cc1 [GW514784] | 3 |
| Cc1cn2c(=O)cc(N3CCOCC3)nc2n1Cc1cccc(Cl)c1Cl [GSK2334006] | 17 |
| Fc1ccc(-c2ncn(CCCN3CCOCC3)c2-c2cccnc2)cc1 [SB-211743] | 0 |
| C[C@@H](Oc1cc(-n2cnc3ccc(NC(=O)NC(C)(C)C)cc32)sc1C(N)=O)c1ccccc1Cl [GSK346294] | 21 |
| Cc1ccc(C(=O)NCC(N)=O)cc1-n1c(C)cc(OCc2ccc(F)cc2F)c(Br)c1=O | 24 |
| c1ccc(-c2n[nH]cc2-c2ccnc3ccccc23)nc1 [GW271431] | 10 |
| O=C1Cc2cc(Nc3nc(NCc4cccc(S(=O)(=O)C(F)(F)F)c4)ncc3C(F)(F)F)ccc2N1 | 0 |
| NCC(NC(=O)c1cc(-c2cn[nH]c2)c(-c2ccnc3[nH]ccc23)s1)c1ccccc1.O=C(O)C(F)(F)F.O=C(O)C(F)(F)F (stereo not shown) [GSK1325775] | 38 |
| COc1ccc(Nc2nccc(N3CCC(NC(=O)Nc4cc(C)ccc4C)C3)n2)cc1 (stereo not shown) [GSK1379741] | 0 |
| CC(C)Oc1ccc2c(-c3ccnc(Nc4ccc(N5CCN(C)CC5)cc4)n3)cnn2n1 [GW696155] | 71 |
| O=C(c1ccc(-c2cc(-c3c[nH]nc3-c3ccccn3)ccn2)cc1)N1CCOCC1 [GW812171] | 0 |
| CN(C(=O)c1ccc(-c2cc(-c3c[nH]nc3-c3ccccn3)ccn2)cc1)C1CCOCC1 [GW810083] | 41 |
| O=C(Nc1cccc(-c2nn3ncccc3c2-c2ccnc(Nc3cccc(C(F)(F)F)c3)n2)c1)c1c(F)cccc1F [GSK299495] | 0 |
| Cl.Oc1cccc(Nc2ccnc3cc(-c4ccncc4)ccc23)c1 [GW494601] | 0 |
| O=c1cc(N2CCOCC2)nc2n(Cc3cccc(F)c3)ccn12 [GSK2297430] | 18 |

| SMILES | %Inh [%] |
| --- | --- |
| COc1ccc(CNC(=O)NC2CCN(c3ccnc(Nc4ccc(OC)cc4)n3)C2)cc1 (stereo not shown) [GSK1379727] | 4 |
| CCc1nc(-c2cccc(C)c2)c(-c2ccnc(NCc3ccccc3)c2)s1 | 0 |
| CCc1ccnc(/C=C/c2n[nH]c3cc(Sc4ccccc4C(=O)NC)ccc23)c1 | 6 |
| Cc1nnc(-c2ccc(C)c(-c3ccc(C(=O)Nc4ccc(NS(C)(=O)=O)cc4)cc3)c2)o1 [GW702865] | 10 |
| Cc1nnc(-c2ccc3ncc(-c4ccc(S(C)=O)cc4)n3c2)o1 (stereo not shown) | 4 |
| CC(=O)Nc1ccc(COc2ccc(Nc3ccnc4cc(-c5ccccn5)ccc34)cc2)cc1.Cl [GW440148] | 5 |
| CCn1cnc2c(N)ncnc21 [GW345098] | 0 |
| Cc1nnc(-c2ccc3occ(-c4ccc(C(C)O)cc4)c3c2)o1 (stereo not shown) | 12 |
| O=c1cc(N2CCOCC2)nc2n(Cc3cccc(Cl)c3Cl)c(C3CC3)nn12 [GSK2358994] | 3 |
| O=C(NCCCN1CCOCC1)c1cccc(Nc2nccc(Nc3ccc(Oc4ccccc4)cc3)n2)c1 [GW663929] | 10 |
| [2H]C([2H])(c1cccc(C(F)(F)F)c1C)n1ccn2c(=O)nc(N3CCOCC3)cc12 [GSK2336394] | 0 |
| NS(=O)(=O)CCc1cccc(Nc2nccc(-c3c(-c4cccc(NC(=O)c5c(F)cccc5F)c4)nn4ccccc34)n2)c1 [GSK336735] | 24 |
| CN1c2ccc(NCc3ccc(F)cc3)cc2-c2c(cnn2C)S1(=O)=O | 0 |
| COCCNC(=O)c1ccc(-c2cc(C(=O)NC3CC3)cc(F)c2C)cc1 [GW868318] | 0 |
| N#Cc1ccc(-c2cc(-c3c[nH]nc3-c3ccccn3)ccn2)cc1 [GW693028] | 0 |
| O=C(NOCC1CC1)c1ccc(F)c(F)c1Nc1ccc(I)cc1Cl | 0 |

system: MERTK; settings: concentration: 1 μM, replicates: in singlicate; 1 µM; n = 1

| SMILES | %Inh |
| --- | --- |
| CC(C)(CN)c1nc(-c2ccc(Cl)c(O)c2)c(-c2ccncc2)[nH]1.O=C(O)C(F)(F)F [SB-477794] | 32% and 45% |
| NCCNS(=O)(=O)c1ccc(-c2ccnc3[nH]ccc23)cc1 [GSK977617] | 73% and 57% |
| Cl.Cl.Cl.Fc1ccc(-c2ncn(C3CCNCC3)c2-c2ccnc(Nc3ccccc3)n2)cc1 [SB-238039] | 15% and 0% |

same assay, conditions: concentration: 1 μM, replicates: in singlicate; n = 1

| SMILES | %Inh [%] |
| --- | --- |
| COc1ccc(Nc2nccc(N3CCC(NC(=O)Nc4cccc(C(C)=O)c4)C3)n2)cc1 (stereo not shown) [GSK1379731] | 35 |
| Fc1ccc(-c2nn3c(OCC(F)(F)F)cccc3c2-c2ccncc2)cc1 [GW514784] | 0 |
| Cc1cn2c(=O)cc(N3CCOCC3)nc2n1Cc1cccc(Cl)c1Cl [GSK2334006] | 5 |
| Fc1ccc(-c2ncn(CCCN3CCOCC3)c2-c2cccnc2)cc1 [SB-211743] | 4 |
| C[C@@H](Oc1cc(-n2cnc3ccc(NC(=O)NC(C)(C)C)cc32)sc1C(N)=O)c1ccccc1Cl [GSK346294] | 8 |
| Cc1ccc(C(=O)NCC(N)=O)cc1-n1c(C)cc(OCc2ccc(F)cc2F)c(Br)c1=O | 3 |
| c1ccc(-c2n[nH]cc2-c2ccnc3ccccc23)nc1 [GW271431] | 34 |
| O=C1Cc2cc(Nc3nc(NCc4cccc(S(=O)(=O)C(F)(F)F)c4)ncc3C(F)(F)F)ccc2N1 | 0 |
| NCC(NC(=O)c1cc(-c2cn[nH]c2)c(-c2ccnc3[nH]ccc23)s1)c1ccccc1.O=C(O)C(F)(F)F.O=C(O)C(F)(F)F (stereo not shown) [GSK1325775] | 0 |
| COc1ccc(Nc2nccc(N3CCC(NC(=O)Nc4cc(C)ccc4C)C3)n2)cc1 (stereo not shown) [GSK1379741] | 24 |
| CC(C)Oc1ccc2c(-c3ccnc(Nc4ccc(N5CCN(C)CC5)cc4)n3)cnn2n1 [GW696155] | 10 |
| O=C(c1ccc(-c2cc(-c3c[nH]nc3-c3ccccn3)ccn2)cc1)N1CCOCC1 [GW812171] | 12 |
| CN(C(=O)c1ccc(-c2cc(-c3c[nH]nc3-c3ccccn3)ccn2)cc1)C1CCOCC1 [GW810083] | 0 |
| O=C(Nc1cccc(-c2nn3ncccc3c2-c2ccnc(Nc3cccc(C(F)(F)F)c3)n2)c1)c1c(F)cccc1F [GSK299495] | 51 |
| Cl.Oc1cccc(Nc2ccnc3cc(-c4ccncc4)ccc23)c1 [GW494601] | 46 |
| O=c1cc(N2CCOCC2)nc2n(Cc3cccc(F)c3)ccn12 [GSK2297430] | 16 |

| SMILES | %Inh [%] |
| --- | --- |
| COc1ccc(CNC(=O)NC2CCN(c3ccnc(Nc4ccc(OC)cc4)n3)C2)cc1 (stereo not shown) [GSK1379727] | 16 |
| CCc1nc(-c2cccc(C)c2)c(-c2ccnc(NCc3ccccc3)c2)s1 | 0 |
| CCc1ccnc(/C=C/c2n[nH]c3cc(Sc4ccccc4C(=O)NC)ccc23)c1 | 0 |
| Cc1nnc(-c2ccc(C)c(-c3ccc(C(=O)Nc4ccc(NS(C)(=O)=O)cc4)cc3)c2)o1 [GW702865] | 0 |
| Cc1nnc(-c2ccc3ncc(-c4ccc(S(C)=O)cc4)n3c2)o1 (stereo not shown) | 0 |
| CC(=O)Nc1ccc(COc2ccc(Nc3ccnc4cc(-c5ccccn5)ccc34)cc2)cc1.Cl [GW440148] | 11 |
| CCn1cnc2c(N)ncnc21 [GW345098] | 25 |
| Cc1nnc(-c2ccc3occ(-c4ccc(C(C)O)cc4)c3c2)o1 (stereo not shown) | 3 |
| O=c1cc(N2CCOCC2)nc2n(Cc3cccc(Cl)c3Cl)c(C3CC3)nn12 [GSK2358994] | 34 |
| O=C(NCCCN1CCOCC1)c1cccc(Nc2nccc(Nc3ccc(Oc4ccccc4)cc3)n2)c1 [GW663929] | 0 |
| [2H]C([2H])(c1cccc(C(F)(F)F)c1C)n1ccn2c(=O)nc(N3CCOCC3)cc12 [GSK2336394] | 0 |
| NS(=O)(=O)CCc1cccc(Nc2nccc(-c3c(-c4cccc(NC(=O)c5c(F)cccc5F)c4)nn4ccccc34)n2)c1 [GSK336735] | 87 |
| CN1c2ccc(NCc3ccc(F)cc3)cc2-c2c(cnn2C)S1(=O)=O | 0 |
| COCCNC(=O)c1ccc(-c2cc(C(=O)NC3CC3)cc(F)c2C)cc1 [GW868318] | 0 |
| N#Cc1ccc(-c2cc(-c3c[nH]nc3-c3ccccn3)ccn2)cc1 [GW693028] | 15 |
| O=C(NOCC1CC1)c1ccc(F)c(F)c1Nc1ccc(I)cc1Cl | 0 |
